According to PubChem BioAssay (NCI):
The panel holds about 83,000 compounds, 20% with a hit somewhere; the sample as a whole holds those more often.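 Results are percent growth after 48 hours of single-concentration exposure. 100 means growth as in untreated cells, lower positive values show inhibition; negative values down to -100 show cell death.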 Unmarked numbers belong to inactive results. The source made the active and inactive calls. How the source made its calls: active means growth percent below 10; inactive means the rest.

Tested on: HL-60(TB) leukemia
Test: NCI-60 one-dose screen, 48 h (100 = growth as untreated, 0 = no growth, -100 = all killed)
Details: 10 µM unless noted

| SMILES | growth |
| --- | --- |
| CCOC(=O)C(=O)CC(=O)c1ccccc1 | 95.5% |
| CN1CCN(Cc2ccc(NC(=O)c3cncc(C#Cc4c(N)ncc5ccccc45)c3)cc2C(F)(F)F)CC1 | -53.2% (active) |
| COc1cc2c(=O)[nH]c3cc([N+](=O)[O-])ccc3c2cc1[N+](=O)[O-] | 71.1% |
| CN(C)CCCn1c2c(c3ccc(N4CCNCC4)cc3c1=O)C(=O)c1ccccc1-2 | 8.73% (active) |
| O=C(/C=C/c1ccc([N+](=O)[O-])o1)NNC(=O)c1cc2ccccc2cc1O | 1.21% (active) |
| CC(C)C[C@H](C(=O)N[C@@H](C)C(N)=O)N1CC=CCN(O)S1(=O)=O | 110% [5 µM] |
| CCC(=O)OC1=CN2C(=NC(c3ccc(N)cc3)=CC2c2cc(OC)c(OC)c(OC)c2)S1 (stereo not given) | 36.5% |
| COc1ccc2nccc(Cl)c2c1 | 103% |
| CC(C)CCSc1nc(Nc2ccccc2)c(C#N)c(-c2ccc(F)cc2)n1 | 59.6% |
| O=c1[nH]c(-c2cccc(F)c2)cc2cc(F)ccc12 | -24.6% (active) |
| COc1ccc(CN2CCc3c(Cl)nc(N)nc3C2=O)c(OC)c1 | 12.3% [100 µM] |
| Oc1ccc(/C=C/c2ccccc2)cc1 | 34.1% |
| Cc1nn(-c2ccc(Cl)cc2)c2ncnc(N/N=C/c3cccc([N+](=O)[O-])c3)c12 | 31% |
| S=C=NP1(N=C=S)=NP(N=C=S)(N=C=S)=NP(N=C=S)(N=C=S)=NP(N=C=S)(N=C=S)=N1 (stereo not given) | 60.7% |
| Cc1cc(Cl)nc(N(CCCNc2ccnc3cc(Cl)ccc23)Cc2ccco2)n1 | -35.9% (active) |
| Nc1nc(-c2cccnc2)nc2c1sc(=S)n2-c1ccccc1 | 99.3% |
| COC(=O)[C@@H]1[C@H](O)[C@H](C)[C@H](O)[C@H](C)/C=C\C=C(C)C(=O)Nc2c(C)c(OC(C)=O)c3c(c2O)C(=O)C(C)=C2OCOC(=C23)C(C)=C[C@@](C)(O)[C@H](O)[C@@H](C)[C@H]1OC(C)=O | 119% |
| C=C1C(=O)O[C@H]2[C@H]1CC/C(COC(=O)/C=C\C(=O)NCc1ccc(Cn3c(=O)sn(-c4ccc(OC)cc4)c3=O)cc1)=C\CC[C@@]1(C)O[C@@H]21 | -35.8% (active) |

| SMILES | growth |
| --- | --- |
| CC(=O)N1N=C2N(Cc3ccccc3)C(=O)c3c(sc4c3CCCC4)N2C1c1cn(-c2ccccc2)nc1-c1ccc(Cl)cc1 (stereo not given) | 88.5% |
| O=C1c2c(c(=O)[nH]c3ccccc23)CCN1Cc1ccccc1 | 118% |
| Cc1c(Cl)cccc1C(=O)Nc1nc2c(s1)CN(C(=O)Nc1cccc(C(F)(F)F)c1)CC2 | 6.4% (active) |
| CN1CCN(CCCOc2ccc3ncnc(Nc4ccc(Oc5cccc(C(F)(F)F)c5)c(Cl)c4)c3c2)CC1 | -45.9% (active) |
| COc1ccc(Oc2nc(Nc3ccc(N4CCOCC4)nc3)ncc2NC(=O)c2cc(OC)cc(OC)c2)cc1 | 75% |
| COc1cccc(-c2nc3sccn3c2-c2ccnc(NCCCNS(=O)(=O)c3c(Cl)cccc3Cl)c2)c1 | 17.9% |
| OC(c1cc(-c2ccc(C(F)(F)F)cc2)nc(-c2ccc(C(F)(F)F)cc2)c1)C1CCCCN1 (stereo not given) | -61.8% (active) |
| COCCOCCOCc1n(Cc2ccc3ccccc3c2)c2ccccc2[n+]1Cc1ccc2ccccc2c1 | -53.5% (active) |
| C(=N\Nc1ncc(-c2cc3cc4c(cc3o2)OCO4)s1)/c1ccco1 | 16.2% |
| Clc1ccccc1-c1nc(Nc2nc3ccccc3s2)nc(C(Cl)(Cl)Cl)n1 | 32.9% |
| COC(=O)CCCCN=Cc1c(O)c(O)c(C(C)C)c2cc(C)c(-c3c(C)cc4c(C(C)C)c(O)c(O)c(C=NCCCCC(=O)OC)c4c3O)c(O)c12 | 10.9% |
| CC1(O)CCC2CC3OC3(C)CCC3OC3(C)CCC1C2(C)C (stereo not given) | 120% |
| Cc1cc(N2CCCC2)nc(NC2CCCC(Nc3ccnc4cc(Cl)ccc34)C2)n1 (stereo not given) | -68.5% (active) |
| COc1cc(/C=N/Nc2ncnc3c2c(C)nn3-c2ccc(F)cc2)ccc1O | 98.3% |
| CCOC(=O)c1cc2oc(/C=C/c3cc(=O)c4cc(Cl)ccc4o3)cc2[nH]1 | 93% |
| CCOC(=O)CNP(=O)(OC[C@@H](Cc1ccccc1)NC(=O)c1cc2ccccc2s1)Oc1ccccc1 (stereo not given in full) | 79.4% |
| CN(C)CCCNc1c2ccccc2nc2ccccc12 | 72.8% |
